From PMC4336329 (PLoS ONE, 2015)
The campaign covered roughly 310,000 compounds. About 14,000 (4.5%) showed an effect of 50% or more. The effect is printed as a negative number. Shown is part of a subset that was picked to be rich in strong results.
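Also: peak tail current of the secondary pulse compared with the same well before compound.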

What follows are compounds tested against human ether-à-go-go-related gene (hERG) potassium channel (human, UniProt Q12809) (assay: primary screen, population patch clamp on CHO cells stably expressing hERG; higher = less effect of the substance).
Chain of human ether-à-go-go-related gene (hERG) potassium channel (Q12809 whole entry, looked up): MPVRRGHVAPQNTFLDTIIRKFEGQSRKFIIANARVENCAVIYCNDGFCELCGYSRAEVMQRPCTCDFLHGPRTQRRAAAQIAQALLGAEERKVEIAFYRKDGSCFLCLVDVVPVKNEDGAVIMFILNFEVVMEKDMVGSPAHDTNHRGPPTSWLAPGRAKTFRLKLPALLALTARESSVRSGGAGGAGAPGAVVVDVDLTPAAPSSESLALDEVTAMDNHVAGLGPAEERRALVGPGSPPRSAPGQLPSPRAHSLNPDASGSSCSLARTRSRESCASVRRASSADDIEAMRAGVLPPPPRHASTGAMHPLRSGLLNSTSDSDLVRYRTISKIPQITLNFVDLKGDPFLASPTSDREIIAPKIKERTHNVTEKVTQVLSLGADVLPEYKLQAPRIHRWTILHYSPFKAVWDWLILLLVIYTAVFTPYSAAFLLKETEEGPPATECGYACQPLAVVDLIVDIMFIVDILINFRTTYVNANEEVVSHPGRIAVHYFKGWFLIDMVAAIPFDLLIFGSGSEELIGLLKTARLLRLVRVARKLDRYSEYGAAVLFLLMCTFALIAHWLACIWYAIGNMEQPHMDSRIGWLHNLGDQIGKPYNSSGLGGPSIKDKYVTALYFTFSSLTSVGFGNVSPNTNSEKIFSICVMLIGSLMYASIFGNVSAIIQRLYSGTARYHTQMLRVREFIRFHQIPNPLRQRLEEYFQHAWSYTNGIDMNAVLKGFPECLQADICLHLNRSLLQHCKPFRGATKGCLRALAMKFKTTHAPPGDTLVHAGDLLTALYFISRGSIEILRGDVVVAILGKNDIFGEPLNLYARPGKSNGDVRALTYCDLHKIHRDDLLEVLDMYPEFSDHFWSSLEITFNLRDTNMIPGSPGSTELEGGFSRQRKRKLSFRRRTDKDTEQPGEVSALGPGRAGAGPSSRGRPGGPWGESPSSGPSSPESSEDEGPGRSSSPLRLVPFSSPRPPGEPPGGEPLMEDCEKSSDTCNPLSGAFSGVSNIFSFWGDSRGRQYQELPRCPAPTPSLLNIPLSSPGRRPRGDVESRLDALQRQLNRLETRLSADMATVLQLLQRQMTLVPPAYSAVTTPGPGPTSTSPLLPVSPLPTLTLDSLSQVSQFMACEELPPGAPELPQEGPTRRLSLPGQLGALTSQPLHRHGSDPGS
For O=C(Nc1ccc(Cc2ccncc2)cc1)c1cc(F)c(F)cc1Cl, the “hERG current change (%, negative = inhibition) at 10uM” value was -71.2%.
CN(CC(=O)NNC(=O)CNC(=O)c1ccccc1Cl)S(=O)(=O)c1ccc(Cl)cc1 was tested, and the “hERG current change (%, negative = inhibition) at 10uM” value was 9.57%.
In the case of Cc1c(Cl)cnc(NC(=O)COC(=O)Cc2coc3ccc4ccccc4c23)c1Cl, the “hERG current change (%, negative = inhibition) at 10uM” value is reported as -7.96%.
With O=C(NCc1ccc(Cl)s1)C1CCC(=O)N(CCc2cccc(F)c2)C1 (centres unmarked) the “hERG current change (%, negative = inhibition) at 10uM” value was -60.2%.
With CC(=O)c1cn(-c2ccc(Cl)cc2)c(=O)n(Cc2ccc(F)cc2)c1=O the “hERG current change (%, negative = inhibition) at 10uM” value was 1.04%.
For Cc1ccc(-c2c(C(=O)N(C)Cc3ccccc3)oc(=O)c3ccccc23)cc1, the “hERG current change (%, negative = inhibition) at 10uM” value was -52.5%.
For Cc1cc(-c2ccc(C)c(S(=O)(=O)NCC3CCN(Cc4ccc(F)cc4)CC3)c2)on1, the “hERG current change (%, negative = inhibition) at 10uM” value was -66.2%.
In the case of Nc1c(C(=O)NCc2ccco2)c2nc3ccccc3nc2n1CCN1CCOCC1, the “hERG current change (%, negative = inhibition) at 10uM” value is reported as -4.63%.
For CN1CCC(=NNC(=O)CN(c2ccc(Oc3ccccc3)cc2)S(C)(=O)=O)CC1, the “hERG current change (%, negative = inhibition) at 10uM” value was 9.51%.
With CN(CC(=O)NC1CCCCC1)S(=O)(=O)c1ccc(Br)s1 the “hERG current change (%, negative = inhibition) at 10uM” value was 20.1%.
Cc1cc(C)n(/N=C/c2ccccc2)c(=O)c1C#N was tested, and the “hERG current change (%, negative = inhibition) at 10uM” value was 17%.
In the case of O=C(CCNC(=O)c1ccc(Cl)cc1)Nc1cccc(S(=O)(=O)N2CCCCCC2)c1, the “hERG current change (%, negative = inhibition) at 10uM” value is reported as -57.3%.
O=C(CCn1c(=O)[nH]c2ccccc2c1=O)NCCCN1CCN(c2cccc(Cl)c2)CC1 was tested, and the “hERG current change (%, negative = inhibition) at 10uM” value was -65.4%.
For NC(=O)CC(NC(=O)c1cccc(Br)c1)c1ccc(NC2CCCCCCCCCCC2)c([N+](=O)[O-])c1 (centres unmarked), the “hERG current change (%, negative = inhibition) at 10uM” value was 5.21%.
For Cn1c(N)c(C(=O)COC(=O)/C=C/c2ccc(F)cc2)c(=O)n(C)c1=O, the “hERG current change (%, negative = inhibition) at 10uM” value was -51.8%.
For COC(=O)c1ccc(CSc2nc3c(cnn3-c3ccc(F)cc3)c(=O)[nH]2)o1, the “hERG current change (%, negative = inhibition) at 10uM” value was 13.1%.
With COCC(=O)OCC(=O)N1N=C(c2ccc(Cl)cc2)CC1c1ccco1 (centres unmarked) the “hERG current change (%, negative = inhibition) at 10uM” value was -28.1%.
For CN(C)CCCn1c2c(c(SCC(=O)Nc3cccc4ccccc34)nc1=O)CCC2, the “hERG current change (%, negative = inhibition) at 10uM” value was -38.4%.
With O=C1c2ccccc2C(=O)N1CSc1nnnn1-c1ccccc1 the “hERG current change (%, negative = inhibition) at 10uM” value was -3.73%.
O=c1cc(CN2CCOCC2)c2ccc(O)c(O)c2o1 was tested, and the “hERG current change (%, negative = inhibition) at 10uM” value was 10.1%.
With CC(=O)Nc1ccc(S(=O)(=O)N2CCN(S(=O)(=O)N3CCCCCC3)CC2)cc1 the “hERG current change (%, negative = inhibition) at 10uM” value was 8.41%.
With CCCCCCCCCCC[N+](C)(C)CC/C=C1/c2ccccc2Sc2ccc(Cl)cc21.[Br-] the “hERG current change (%, negative = inhibition) at 10uM” value was -32.8%.
With COC(=O)c1ccc(C(=O)OC)c(NC(=S)N2CCN(c3ccccc3F)CC2)c1 the “hERG current change (%, negative = inhibition) at 10uM” value was -52.9%.
In the case of COc1cccc(NC(=O)c2cnsn2)c1, the “hERG current change (%, negative = inhibition) at 10uM” value is reported as 3.19%.
CCOC(=O)N1CCC(N2Cc3cccc(C(=O)N4CCN(c5cccc(C)c5C)CC4)c3C2=O)CC1 was tested, and the “hERG current change (%, negative = inhibition) at 10uM” value was -36.7%.
CNC(=O)c1ccsc1NC(=O)c1ccc(Cl)s1 was tested, and the “hERG current change (%, negative = inhibition) at 10uM” value was -0.512%.
For COc1ccc(C(=O)NCC(=O)OCC(=O)Nc2ncc(Cl)cc2Cl)cc1[N+](=O)[O-], the “hERG current change (%, negative = inhibition) at 10uM” value was -37.3%.
In the case of COc1cccc(CC2(CO)CCCN(Cc3ccc(C)s3)C2)c1 (centres unmarked), the “hERG current change (%, negative = inhibition) at 10uM” value is reported as -50.5%.
In the case of Cc1ccc(C(=O)N/C(=C\c2ccccc2)C(=O)OCc2ccccc2)cc1, the “hERG current change (%, negative = inhibition) at 10uM” value is reported as -50.7%.
In the case of CC(=O)Nc1ccc(SC[C@H](CC(C)C)N2CCN(CC(C)C)CCC2=O)cc1, the “hERG current change (%, negative = inhibition) at 10uM” value is reported as -28.1%.
In the case of Cc1ccc2nc(N3CCN(c4ccccc4)CC3)c(C=O)c(=O)n2c1, the “hERG current change (%, negative = inhibition) at 10uM” value is reported as 11.5%.
In the case of COc1cccc(OCC(O)CN2CC(C)CC(C)C2)c1.Cl (centres unmarked), the “hERG current change (%, negative = inhibition) at 10uM” value is reported as -13.5%.
For Cc1cccc(NS(=O)(=O)c2nnc(NC(=O)c3cccc(C)c3)s2)c1, the “hERG current change (%, negative = inhibition) at 10uM” value was 2.44%.
With N#C/C(=C/c1cccc(O)c1)C(=O)NCc1ccc(Cl)cc1 the “hERG current change (%, negative = inhibition) at 10uM” value was 31%.
CCCCCCC1CC(CC(=O)Nc2ccc([N+](=O)[O-])cc2)C(=O)O1 (centres unmarked) was tested, and the “hERG current change (%, negative = inhibition) at 10uM” value was -12.4%.
For Cc1c(Br)c([N+](=O)[O-])nn1CCCC(=O)NC(C)c1ccccc1 (centres unmarked), the “hERG current change (%, negative = inhibition) at 10uM” value was -16.2%.
CCCNCc1cc(OC)c(OCC(=O)NCCc2ccccc2)cc1Br was tested, and the “hERG current change (%, negative = inhibition) at 10uM” value was -38.1%.
In the case of COc1ccc(CN2CCNC(=O)C2CC(=O)NCc2cn[nH]c2-c2ccccc2)c(F)c1 (centres unmarked), the “hERG current change (%, negative = inhibition) at 10uM” value is reported as -1.07%.
O=C(OCC(=O)N(Cc1ccccc1)Cc1ccccc1)c1ccccc1O was tested, and the “hERG current change (%, negative = inhibition) at 10uM” value was 5.67%.
For Cc1ccc(/C=C/C(=O)c2ccccc(=O)c2O)cc1C, the “hERG current change (%, negative = inhibition) at 10uM” value was -24.6%.
With Clc1ccc(OCCCNCc2ccccc2)c(Br)c1.O=C(O)C(=O)O the “hERG current change (%, negative = inhibition) at 10uM” value was -64.4%.
With CCOC(=O)c1c(NC(=O)c2ccccc2C(=O)O)sc2c1CCCC2 the “hERG current change (%, negative = inhibition) at 10uM” value was 18%.
O=C(COc1ccccc1Cl)c1ccc2c(c1)CCCC2 was tested, and the “hERG current change (%, negative = inhibition) at 10uM” value was -0.256%.
In the case of CCCc1nnc(NC(=O)CCC(=O)NC2CCCCCC2)s1, the “hERG current change (%, negative = inhibition) at 10uM” value is reported as 13.7%.
